40 molecules from PubChem BioAssay (EPA / NIEHS) can be followed below.

Inconclusive results are not listed. Active and inactive are the calls of the source. The calls were made as follows: active = hit-call score of the fitted dose curve at least 0.9, where 1 is the maximum; inconclusive = response in the unintended direction; inactive = score below 0.9.

The nature of the test: Tanguay_ZF_120hpf_SNOU_legacy: (Legacy) Oregon State University Tanguay Lab 120 Hour Post-fertilization zebrafish Assay for Snout Malformation (AID 2283637). The method, then: Tanguay_ZF_120hpf_legacy is a whole embryo, multiplexed endpoint assay using zebrafish larvae exposed for 120 hours post fertilization on a 96-well plate.Tanguay_ZF_120hpf_SNOU_legacy is one of one assay component(s) measured or calculated from the Tanguay_ZF_120hpf_legacy assay. It is designed to make measurements of zebrafish development as detected with brightfield microscopy of developing zebrafish embryos.Data from the assay component Tanguay_ZF_120hpf_SNOU_legacy was analyzed into 1 assay endpoints. This assay endpoint, Tanguay_ZF_120hpf_SNOU_legacy, was analyzed in the positive analysis fitting direction relative to DMSO as the negative control and baseline of activity. Using a type of morphology reporter, gain-of-signal activity can be used to understand changes in developmentals as they relate to the whole embryo. To generalize the intended target to other relatable targets, this assay endpoint is annotated to the zebrafish development intended target family, where the subfamily is embryonic snout morphogenesis.
Zebrafish husbandry: Tropical 5D wild-type adult zebrafish were housed in at an approximate density of 1000 per 100 gallon tank at the Sinnhuber Aquatic Research Laboratory, Oregon State University, Corvallis, OR. Each tank was kept at standard laboratory conditions of 28C on a 14-h light/10-h dark photoperiod in fish water consisting of reverse osmosis water supplemented with a commercially available salt (Instant Ocean). Spawning funnels were placed into the tanks the night prior, and embryos were collected and staged. To increase bioavailability, the chorion was enzymatically removed using pronase (63.6mg/ml, >/= 3.5U/mg, Sigma-Aldrich: P5147) at 4 hours post fertilization (hpf) using a custom automated dechorionator.Chemical exposures: Six hpf dechorionated embryos were placed 1 embryo per well in a 96-well plate prefilled with 90 ul of EM using automated embryo placement systems (AEPS). Ten microliters of each row of dilution plate 2 was added to 2 exposure plates. The final DMSO concentration used was 0.64% (vol/vol). Thirty-two embryos were also exposed to 5uM trimethyltin chloride (positive control). Plates were sealed to prevent evaporation and foil covered to reduce light exposure and kept in a 28C incubator. Embryos were statically exposed until 120 hpf. At 24 hpf, embryos were assessed for photomotor response using a custom photomotor response analysis tool (PRAT) and for developmental toxicity endpoints (MO24: mortality at 24 hpf, DP: developmental progression, SM: spontaneous movement, and NC: notochord distortion). At 120 hpf, locomotor activity was measured using Viewpoint Zebralab and assessed for 18 endpoints. Zebrafish acquisition and analysis program (ZAAP), a custom program designed to inventory, acquire, and manage zebrafish data, was used to collect developmental endpoints as either present or absent (i.e., binary responses were recorded). If mortality occurred for an embryo (at either 24 or 120 hpf), the non-mortality endpoints were not measured.
Turning to `C=C(C)[C@H]1Cc2c(ccc3c2O[C@@H]2COc4cc(OC)c(OC)cc4[C@@H]2C3=O)O1`, the molecule was classed as inactive. With `CCOP(=S)(OCC)Oc1cc(C)nc(C(C)C)n1`, the molecule was classed as inactive. Same read-out and setting: in the case of `CCOC(=O)CC(SP(=O)(OC)OC)C(=O)OCC` (stereo not given) it was “inactive”. Turning to `CCOP(=S)(Oc1cnc(C(C)(C)C)nc1)OC(C)C` (stereo not given), the result was inactive. As to `COP(=O)(OC)SCn1c(=O)oc2cc(Cl)cnc21`, the half-maximal activity concentration (AC50) was 47.5 µM (active).

On to `Cc1nn(-c2cc(NS(C)(=O)=O)c(Cl)cc2Cl)c(=O)n1C(F)F`, for which the molecule was classed as inactive. Still for that read-out and setting: the result for `COc1cccc(C(=O)NN(C(=O)c2cc(C)cc(C)c2)C(C)(C)C)c1C` reads “inactive”. Same read-out and setting: the result for `CCNc1nc(Cl)nc(NC(C)(C)C#N)n1` reads “inactive”; that for `CC(=NC#N)N(C)Cc1ccc(Cl)nc1`, “inactive”.

For `CCCOc1nn(C(=O)NS(=O)(=O)c2ccccc2C(=O)OC)c(=O)n1C`, the molecule was classed as inactive.

For `CNC(=O)ON=C(C)SC`, the result was inactive.

Regarding `CN(C)[C@@H]1C(=O)C(C(N)=O)=C(O)[C@@]2(O)C(=O)C3=C(O)c4c(O)cccc4[C@@](C)(O)[C@H]3[C@H](O)[C@@H]12`, the outcome was inactive.

For `S=C1NCCN1`, the outcome was inactive. On the same count and under the same terms, the result for `CCCSP(=O)(OCC)Oc1ccc(Br)cc1Cl` (stereo not given) reads “inactive”. For the molecule `CSC1=N[C@@](C)(c2ccccc2)C(=O)N1Nc1ccccc1`, the molecule was called inactive.

As for `CCOP(=S)(OCC)SCCSCC`, the molecule was classed as inactive. As to `CNC(=O)ON=C(SC)C(=O)N(C)C`, the call was inactive. Take `CCc1cccc(C)c1N(C(=O)CCl)C(C)COC` (stereo not given): the call was inactive. With `C[Si](Cn1cncn1)(c1ccc(F)cc1)c1ccc(F)cc1`, the AC50 is 12 µM (active).

For `CCC(CC)Nc1c([N+](=O)[O-])cc(C)c(C)c1[N+](=O)[O-]`, the outcome was inactive. The same measure, in the same setting: in the case of `CCOP(=S)(OCC)OC(Cl)C(Cl)(Cl)Cl` (stereo not given) it was “inactive”; in that of `COc1cc(OC)nc(Sc2cccc(Cl)c2C(=O)O)n1`, “inactive”; in that of `CCC(=O)Nc1ccc(Cl)c(Cl)c1`, “inactive”.

Turning to `O=[N+]([O-])c1cc(C(F)(F)F)c(Cl)c([N+](=O)[O-])c1Nc1ncc(C(F)(F)F)cc1Cl`, the result was inactive.

As to `CC(Oc1cccc(Cl)c1)C(=O)O` (stereo not given), the molecule was classed as inactive. Same read-out and setting: the result for `CCOP(=O)(SC(C)CC)N1CCSC1=O` (stereo not given) reads “inactive”.

Regarding `CCc1cnc(C2=NC(C)(C(C)C)C(=O)N2)c(C(=O)O)c1` (stereo not given), the result was inactive. Still for that read-out and setting: in the case of `CNC(=O)Oc1cccc2c1OC(C)(C)O2` it was “inactive”.

Take `CNc1cnn(-c2cccc(C(F)(F)F)c2)c(=O)c1Cl`: the call was inactive. On the same count and under the same terms, the result for `CCCCSP(=O)(SCCCC)SCCCC` reads “inactive”; that for `CCCCOC(=O)c1ccccc1C(=O)O`, “inactive”; that for `CCOP(=S)(OCC)Oc1ccc2c(C)c(Cl)c(=O)oc2c1`, “inactive”. Still for that read-out and setting: in the case of `Cc1cc(C2CC2)nc(Nc2ccccc2)n1` it was “inactive”; in that of `COP(=O)(OC)C(O)C(Cl)(Cl)Cl` (stereo not given), “inactive”.

`CC(C1CC1)C(O)(Cn1cncn1)c1ccc(Cl)cc1` (stereo not given): the concentration at half-maximal activity (AC50) was 9.24 µM (active). With `CCCSP(=O)(OCC)SCCC`, the call was inactive. Still for that read-out and setting: in the case of `CN(C)C(=O)Nc1cccc(C(F)(F)F)c1` it was “inactive”; in that of `Nc1nc(N)nc(NC2CC2)n1`, “inactive”. On to `COc1ccc(C(=CC(=O)N2CCOCC2)c2ccc(Cl)cc2)cc1OC`, for which the concentration at half-maximal activity (AC50) is 35.4 µM (active). `C#CCC1=C(C)C(OC(=O)C2C(C=C(C)C)C2(C)C)CC1=O` (stereo not given): the outcome was inactive.

What is called AC50 is the midpoint of the concentration-response curve, whichever way the signal moves.
